Experimental data from PubChem BioAssay (NCI).
Compounds without any hit were thinned out: in the full panel of roughly 83,000, 20% have a hit.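 Note: values are percent growth. 100 is the growth of untreated cells, values between 100 and 0 indicate rising inhibition; between -100 and 0 indicates cell death.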 A number with no mark means an inactive call. Activity calls are given as the source filed them. Rule for the calls: active = growth percent below 10; inactive = the rest.

Legend:
Assay in all cases: NCI-60 one-dose screen, 48 h (100 = growth as untreated, 0 = no growth, -100 = all killed)
Settings in all cases: 10 µM unless noted
[1] = tested on: DU-145 prostate
[2] = tested on: K-562 leukemia
[3] = tested on: MALME-3M melanoma
[4] = tested on: MDA-MB-231 breast
[5] = tested on: RXF 393 renal
[6] = tested on: SF-268 CNS
[7] = tested on: SF-295 CNS
[8] = tested on: SF-539 CNS
[9] = tested on: UACC-257 melanoma
[10] = tested on: M14 melanoma
[11] = tested on: HCT-15 colon
[12] = tested on: HT29 colon
[13] = tested on: SNB-75 CNS
[14] = tested on: SNB-19 CNS
[15] = tested on: U251 CNS
[16] = tested on: PC-3 prostate
[17] = tested on: SK-MEL-5 melanoma
[18] = tested on: UACC-62 melanoma
[19] = tested on: LOX IMVI melanoma
[20] = tested on: SK-MEL-28 melanoma

| Structure (SMILES) | growth [1] | growth [2] | growth [3] | growth [4] | growth [5] | growth [6] | growth [7] | growth [8] | growth [9] | growth [10] | growth [11] | growth [12] | growth [13] | growth [14] | growth [15] | growth [16] | growth [17] | growth [18] | growth [19] | growth [20] |
| --- | --- | --- | --- | --- | --- | --- | --- | --- | --- | --- | --- | --- | --- | --- | --- | --- | --- | --- | --- | --- |
| N#Cc1c(-c2ccc(F)cc2)n2c(nc1=O)SC(=O)C2=O | 124% | 108% | 90.8% | 114% | 96.5% | 93.4% | 103% | 115% | 85.8% | 105% | 106% | 105% | 83.8% | 103% | 92.2% | 92.1% | 96.5% | 80.2% | 87.3% | 102% |
| Cc1cc2c(cc1C)[n+](Cc1ccc3ccccc3n1)cn2Cc1ccc2ccccc2n1 | 24.1% | -0.971% (active) | -28% (active) | -7.81% (active) | -6.38% (active) | 16.8% | 5.16% (active) | 14.8% | -16.6% (active) | -13.3% (active) | 66.2% | -14.5% (active) | -1.25% (active) | 16.4% | 7.2% (active) | -7.23% (active) | -93.1% (active) | -38.1% (active) | -56.9% (active) | 10.2% |
| COc1cccc(N2CCN(c3cccc(C)n3)CC2)c1 | 106% | 85.2% | 102% | 101% | 76.4% | 129% | 83.2% | 101% | 97.7% | 89.9% | 105% | 94.9% | 133% | 113% | 97.7% | 99.6% | 92.4% | 95.1% | 103% | 111% |
| OCCCc1n(Cc2ccc3ccccc3c2)c2ccccc2[n+]1Cc1ccc2ccccc2c1 | 48.1% | 9.14% (active) | -11.2% (active) | -17.7% (active) | 14.6% | 22.5% | 32.8% | 18.1% | -14.1% (active) | 3% (active) | 86.4% | 6.48% (active) | 19.8% | 3.3% (active) | 13.6% | 22.9% | -97.8% (active) | -48.2% (active) | -41.9% (active) | -28% (active) |
| COc1cnc2c(c1)C(=O)c1c-2n(CCCNC(C)C)c(=O)c2cc(F)ccc12 | -8.54% (active) | -6.91% (active) | -70.1% (active) | 1.51% (active) | -85.5% (active) | 4.2% (active) | -23% (active) | -73.4% (active) | -16% (active) | -81.9% (active) | -5.08% (active) | 0.147% (active) | -22.5% (active) | 11% | -32.8% (active) | -5.02% (active) | -98.5% (active) | -44.2% (active) | -68% (active) | -11.1% (active) |
| Cn1cc(NC(=O)Nc2cc(C(=O)O)n(C)c2)cc1C(=O)O | 121% | 83.1% | 89.1% | 98.3% | 9.73% (active) | 122% | 99.4% | 103% | 106% | 108% | 113% | 107% | 103% | 118% | 100% | -76.4% (active) | 93.6% | 90% | 98.1% | 121% |
| O=C(CNC(=O)c1cccc2ccccc12)Nc1ccccc1Oc1ccc(O)cc1 | 19.5% [5 µM] | 9.54% [5 µM] (active) | 57.9% [5 µM] | 47.7% [5 µM] | -2.89% [5 µM] (active) | 51.7% [5 µM] | 6.5% [5 µM] (active) | -11% [5 µM] (active) | 76.7% [5 µM] | 9.58% [5 µM] (active) | 27.4% [5 µM] | 4.1% [5 µM] (active) | 19.7% [5 µM] | 51.9% [5 µM] | 20.8% [5 µM] | 31.1% [5 µM] | 27.7% [5 µM] | 55% [5 µM] | 40.9% [5 µM] | 59.9% [5 µM] |
| CC(C)N(Cc1ccccc1)c1c(Cl)ssc1=O | 94.9% | 108% | 104% | 89.3% | 74.8% | 118% | 108% | 96% | 94.3% | 91% | 108% | 100% | 113% | 101% | 102% | 95.9% | 104% | 93.1% | 96.3% | 101% |
| CC1C(=O)NC2=Nc3ccccc3C(=O)NN21 (stereo not given) | 119% | 101% | 104% | 90.4% | 116% | 113% | 105% | 103% | 114% | 102% | 108% | 103% | 86.7% | 107% | 101% | 92.4% | 94.5% | 92.2% | 95.4% | 120% |
| CN[C@@H]1C(OC2[C@H](O[C@H]3[C@H](O)[C@@H](O)[C@H](N=C(N)N)[C@@H](O)[C@@H]3N=C(N)N)OC(C)[C@]2(O)CO)OC(CO)C(O)C1O (stereo not given in full) | 109% | 113% | 106% | 104% | 114% | 118% | 103% | 109% | 107% | 112% | 112% | 98.5% | 103% | 113% | 103% | 108% | 105% | 114% | 104% | 104% |
| COc1c(O)cc2c(c1CC=C(C)C)OC(=O)c1c(cc(O)c(CC=C(C)C)c1O)O2 | 71.6% | 23.9% | 113% | 4.16% (active) | -43.5% (active) | 41% | 81% | 68.8% | 92.6% | 27.3% | 44.1% | 86.9% | 49.7% | 48.4% | 27.2% | 24.5% | 40.8% | 67.2% | -27.5% (active) | 80.5% |
| Cc1cc(C)c(C(=O)c2cccs2)c(C)c1 | 111% | 98.4% | 110% | 107% | 110% | 104% | 122% | 106% | 99.3% | 103% | 102% | 98.4% | 86.2% | 99.6% | 97.5% | 89.5% | 109% | 97% | 102% | 114% |
| CCOC(=O)CCN(c1c(Cl)ssc1=O)C(C)C | 100% | 106% | 111% | 104% | 87.8% | 113% | 119% | 97.7% | 95.5% | 84.7% | 113% | 102% | 97.8% | 109% | 101% | 101% | 97.7% | 97.8% | 94.4% | 93.4% |
| Oc1ccc(/C=N/Nc2nc3ccccc3s2)c(O)c1 | 32.4% | 30% | 52.4% | 41.9% | 53.9% | 21.6% | 36.4% | 34.5% | 37.4% | 27.1% | 30.9% | 67.3% | 28.5% | 52.5% | 25.4% | 32.5% | 40.8% | 35.8% | 21.3% | 50.7% |
| CCN(CC)c1ccc(N=C2C=CC(=O)C=C2NC(C)=O)cc1 | 111% | 77.9% | 142% | 81.7% | 94.8% | 94% | 115% | 95.3% | 90.7% | 109% | 90.3% | 104% | 96.7% | 116% | 87.9% | 83.6% | 88.5% | 93.2% | 80.8% | 127% |
